According to publication PMC4336329 (PLoS ONE, 2015):
Hit rate of the full screen: of about 310,000 compounds, about 14,000 (4.5%) showed an effect of 50% or more. The effect is printed as a negative number. The entries come from a sample that favours strong results as a whole.

molecular target: human ether-à-go-go-related gene (hERG) potassium channel (human, UniProt Q12809); assay: primary screen, population patch clamp on CHO cells stably expressing hERG; higher = less effect of the substance
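Note: peak tail current of the secondary pulse compared with the same well before compound.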

Chain of human ether-à-go-go-related gene (hERG) potassium channel (Q12809 whole entry, looked up): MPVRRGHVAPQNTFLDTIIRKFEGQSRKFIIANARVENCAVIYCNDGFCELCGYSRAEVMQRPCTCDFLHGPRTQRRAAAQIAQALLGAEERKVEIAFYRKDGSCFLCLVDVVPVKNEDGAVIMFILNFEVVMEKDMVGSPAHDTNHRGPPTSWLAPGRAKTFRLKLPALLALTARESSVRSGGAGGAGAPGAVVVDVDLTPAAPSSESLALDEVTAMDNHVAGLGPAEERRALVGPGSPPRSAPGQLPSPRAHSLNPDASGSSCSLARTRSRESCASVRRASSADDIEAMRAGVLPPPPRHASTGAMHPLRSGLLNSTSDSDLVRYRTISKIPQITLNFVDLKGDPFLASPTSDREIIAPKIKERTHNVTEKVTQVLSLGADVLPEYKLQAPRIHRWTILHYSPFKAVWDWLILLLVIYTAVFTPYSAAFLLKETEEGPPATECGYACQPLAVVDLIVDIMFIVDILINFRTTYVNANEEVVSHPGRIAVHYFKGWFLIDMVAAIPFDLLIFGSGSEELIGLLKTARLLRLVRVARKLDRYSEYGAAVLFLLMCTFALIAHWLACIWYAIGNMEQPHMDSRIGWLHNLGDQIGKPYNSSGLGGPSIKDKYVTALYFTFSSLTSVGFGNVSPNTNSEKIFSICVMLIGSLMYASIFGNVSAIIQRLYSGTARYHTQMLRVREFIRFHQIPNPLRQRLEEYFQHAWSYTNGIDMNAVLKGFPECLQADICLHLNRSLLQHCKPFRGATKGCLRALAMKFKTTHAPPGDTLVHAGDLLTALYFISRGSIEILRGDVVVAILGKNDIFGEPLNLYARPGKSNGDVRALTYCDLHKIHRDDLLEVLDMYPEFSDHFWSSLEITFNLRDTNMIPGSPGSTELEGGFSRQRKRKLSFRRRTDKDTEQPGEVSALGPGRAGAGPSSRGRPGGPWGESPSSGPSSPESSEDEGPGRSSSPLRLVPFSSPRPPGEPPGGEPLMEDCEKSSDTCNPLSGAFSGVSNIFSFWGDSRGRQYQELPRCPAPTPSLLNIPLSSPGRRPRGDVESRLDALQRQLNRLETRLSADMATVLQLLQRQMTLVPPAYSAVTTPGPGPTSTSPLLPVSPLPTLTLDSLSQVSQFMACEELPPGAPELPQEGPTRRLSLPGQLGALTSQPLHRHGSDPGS

Row | Compound | hERG current change (%, negative = inhibition) at 10uM [%]
1 | Cl.NC1C=CC=C(C(=O)O)C1 (centres unmarked) | 3.23
2 | Cc1ccc(-n2nc3c(=O)n(CCCC(=O)NCc4ccc(F)cc4)nc(C)c3c2C)cc1 | -76.5
3 | COc1ccc(NC(=O)c2cc(S(=O)(=O)Nc3ccc(OC)cc3)cs2)cc1 | -3.01
4 | COc1ccc(C2/C=C\CN(C(=O)OCc3ccccc3)CC(=O)N2Cc2ccc(F)cc2)cc1 (centres unmarked) | -26
5 | Cc1cccc(C)c1NS(=O)(=O)c1c(C)[nH]c(=O)[nH]c1=O | -14.2
6 | N=c1c(C(=O)NCc2ccco2)cc2c(=O)n3ccccc3nc2n1Cc1ccccc1 | -79.3
7 | CCN1CCN(P2(=O)C=C(c3ccccc3)OC(c3ccccc3)=C2)CC1 | -77.9
8 | CCOc1ccc(CCNC(=O)c2ccc(CS(=O)Cc3cccc(Cl)c3)o2)cc1 (centres unmarked) | -76
9 | CCCCOc1ccc(S(=O)(=O)n2c(C)nc3ccccc32)cc1 | 0.0246
10 | O=C(COc1ccc(Br)cc1)Nc1ccc(CN2CCOCC2)cc1 | -40.6
11 | Br.Cc1ccc(C)c(C(=O)Cn2c(NCCO)nc3ccccc32)c1 | 6.12
12 | CCC(Sc1nc2ccccc2c(=O)n1CC1CCCO1)C(=O)NCc1cccnc1 (centres unmarked) | -23.5
13 | CC(CC(=O)N(C)CC(=O)Nc1ccc(N2CCOCC2)cc1)c1ccccc1 (centres unmarked) | -13.3
14 | N#Cc1ccccc1Cn1cc(C(=O)c2ccccc2F)c2ccccc21 | 4.67
15 | CN(Cc1c(C(=O)N/N=C/c2cccc(O)c2)nnn1-c1nonc1N)C1CCCCC1 | -2.25
16 | COc1ccc(Nc2cc(C)nc3c(C)cccc23)cc1OC | -21.3
17 | CN1CCN(Cc2nc3ccccc3c(=O)n2CC#N)CC1 | -2.87
18 | O=C1[C@@H]2Cc3c([nH]c4ccccc34)C(c3ccc([N+](=O)[O-])cc3)N2C(=O)CN1C1CC1 (some centres unmarked) | -25.2
19 | c1ccc(Nc2nc(N3CCOCC3)nc(N3CCOCC3)n2)cc1 | -7.35
20 | CCOC(=O)c1cc(-c2ccc(OC(F)F)cc2)nc2nc(SC)[nH]c(=O)c12 | -42.7
21 | O=C(OCc1ccccc1F)c1ccc2c(c1)-c1ccccc1C2=O | 16.4
22 | COC(=O)c1sccc1NC(=O)c1ccccc1F | 15.3

Row | Compound | hERG current change (%, negative = inhibition) at 10uM [%]
23 | Cc1ccc(-c2nnc(N3CCOCC3)c3ccccc23)cc1S(N)(=O)=O | 17.3
24 | COc1ccc(OC(C)C(=O)Nc2cccc([N+](=O)[O-])c2)cc1 (centres unmarked) | -58.8
25 | COc1ccc(OC)c(CNc2ccc(F)c(Cl)c2)c1 | 2.7
26 | Cc1ccc(NNC(=O)C(O)(c2cccc(C(F)(F)F)c2)c2cccc(C(F)(F)F)c2)cc1 | -7.55
27 | Cc1ccc(C(C)C)c(OCC(O)CN2CCN(CCO)CC2)c1.Cl (centres unmarked) | -13.9
28 | NC(=O)Cn1c(=O)n(CCc2ccccc2)c(=O)c2c3c(sc21)CCCC3 | -15
29 | COc1ccccc1-n1c(-c2ccccc2)c[n+]2c1CCc1ccccc1-2.[Br-] | -74.1
30 | Cc1ccc(NC(=O)C2(c3ccccc3)CCOCC2)c([N+](=O)[O-])c1 | -22.5
31 | CCCCn1c(SCC(=O)NC2CC2)nc2ccccc2c1=O | -4.62
32 | Fc1ccc(C2NCCn3cccc32)cc1.O=C(O)/C=C/C(=O)O (centres unmarked) | -3.11
33 | CN1CCN(c2ncc3c(n2)CC(c2ccccc2F)CC3=O)CC1 (centres unmarked) | -4.43
34 | Cc1csc(=O)n1CCC(=O)OCc1nnc(-c2ccccc2)o1 | -8.45
35 | CC(C)(C)C(=O)Nc1c2c(nn1-c1ccc(F)cc1)CSC2 | 13.4
36 | COc1ccc(C(CNC(=O)c2oc3ccccc3c2C)N2CCCC2)cc1 (centres unmarked) | -43.8
37 | O=C(Nc1nnc(-c2ccc3c(c2)CCCC3)o1)C1CCCCC1 | 4.3
38 | O=C(Cc1ccc(Cl)c(Cl)c1)N/N=C/c1cccnc1 | -40
39 | O=C(NCCC1CCCCN1S(=O)(=O)c1cccs1)C(=O)Nc1cccc(F)c1 (centres unmarked) | -50.1
40 | Cc1cccc(C)c1NC(=S)N(CCN(C)C)C(C)c1cccnc1 (centres unmarked) | -9.34
41 | Cc1ccccc1S(=O)(=O)Cc1ccc(C(=O)NCCN(C)Cc2ccccc2)o1 | -48.5
42 | CCN1C(=O)/C(=C2/C=CC=CN2C)SC1=S | -35.2
43 | Cc1cc(C(=O)N2CCCC(C(=O)c3cc(F)ccc3F)C2)c(C)o1 (centres unmarked) | -4.31
44 | O=C(Nc1cccc(S(=O)(=O)N2CCCC2)c1)c1cccc(OC(F)F)c1 | -56.4
